# Test results published in the supplement of paper PMC12636033.
# ± gives the standard deviation of the averaged measurements. Whole data set: some 33,000 sequences, median “E-score (rank enrichment, -0.5 to 0.5)” near -0.0043, cut for the highest 2% near 0.24. Shown is part of a subset that was picked to be rich in the highest values.
# System: 2Sp-muMax20 (muMax20 with two 2,6-bis(methyl)pyridine Cys staples)
# Test: PBM 8-mer E-score (E-score (rank enrichment, -0.5 to 0.5)); higher = stronger preferential binding
# Experimental: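 Protein binding microarray (universal PBM chip covering all 10-mers in fixed probe flanks) with chemically synthesized human Max(13-93) bHLH-LZ analogs (not full-length Max) bearing noncanonical residues (hArg, Tha, Aib, Nle at 65) and aromatic Cys staples. Read-out per 8-mer (and its reverse complement): E-score (rank-based enrichment, -0.5 to 0.5) and Z-score of median probe intensity.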
row,Sequence,PBM 8-mer E-score
1,AGTGGAAA,0.185 ± 0.0052
2,ATTAATGA,0.276 ± 0.074
3,ATAACTTC,0.0494 ± 0.033
4,GCAATTGC,0.242 ± 0.013
5,CCAATAAA,0.211 ± 0.035
6,CTGCGTTA,-0.0622 ± 0.026
7,ATAAAAAT,0.16 ± 0.044
8,AGGTTGCC,-0.164 ± 0.035
9,ATTAGAAA,-0.0714 ± 0.083
10,AACCGTAA,0.0404 ± 0.047
11,AAGCGTGG,0.0965 ± 0.049
12,CATACGTA,0.297 ± 0.012
13,ACCCCGCC,0.284 ± 0.099
14,CTACATTC,0.0778 ± 0.03
15,GTAGTATA,0.236 ± 0.045
16,AGCCTTGG,0.0479 ± 0.022
17,CTTGCGCA,0.266 ± 0.0099
18,ACAGATGT,0.0497 ± 0.021
19,CGCATTAA,0.0861 ± 0.014
20,ATTAACAC,0.306 ± 0.05
21,CATACGTC,0.0118 ± 0.0042
22,CGAGGGGA,0.021 ± 0.025
23,CAAGCTGA,0.0436 ± 0.058
24,ACATCACT,0.176 ± 0.046
25,GGCGCGCC,-0.0216 ± 0.12
26,CGGTATCA,-0.1599 ± 0.00081

row,Sequence,PBM 8-mer E-score
1,TCCCCACA,0.235 ± 0.0063
2,AACGCGCT,-0.0289 ± 0.021
3,AAGTTCTA,0.0127 ± 0.022
4,AAGGATAT,0.0821 ± 0.052
5,CCATAATC,0.159 ± 0.019
6,GCCGCCCC,0.0266 ± 0.044
7,GAGCTGAA,0.0148 ± 0.13
8,GGTAAGAC,-0.0928 ± 0.022
9,ATCGTAAA,0.159 ± 0.07
10,TGACTACA,0.0909 ± 0.018
11,CTTGTATC,0.141 ± 0.019
12,AAAGGGCT,-0.0325 ± 0.13
13,ACGCACGC,0.157 ± 0.12
14,TCGCGCGA,0.265 ± 0.11
15,CGCAAAAA,-0.00934 ± 0.005
16,AAACTTAT,0.203 ± 0.022
17,ACGCTTCA,0.0519 ± 0.091
18,ATCATGCG,0.136 ± 0.013
19,ATGGATGA,0.053 ± 0.022
20,CTCGGTGC,-0.163 ± 0.12
21,TCGATTCA,0.0577 ± 0.023
22,CATTCACA,0.248 ± 0.016
23,CGCGCGCC,0.243 ± 0.006
24,ACAATTGG,0.0427 ± 0.02
25,CGCTCCCC,-0.1001 ± 0.00055
26,ACTGGCGC,0.0318 ± 0.075

row,Sequence,PBM 8-mer E-score
1,ACTTCACA,0.00636 ± 0.061
2,ACATTATC,0.159 ± 0.038
3,ATAAAACG,0.145 ± 0.057
4,CAACCTCC,-0.00017 ± 0.065
5,CAACGGCC,-0.302 ± 0.033
6,ATTTTGCA,0.143 ± 0.086
7,ACCACTTC,0.0215 ± 0.0022
8,TCGCCCAA,0.0937 ± 0.081
9,TGACACCA,-0.0859 ± 0.034
10,AACGCGCC,-0.0607 ± 0.047
11,ACATCATC,0.047 ± 0.02
12,GTTTACGA,0.242 ± 0.027
13,TATTCAAA,0.197 ± 0.036
14,AGGGCGGG,0.311 ± 0.011
15,AATGCGTC,-0.0127 ± 0.03
16,TAACCTCA,-0.00886 ± 0.051
17,AAACGGCC,0.2844 ± 0.0015
18,TGTGCAAA,-0.0258 ± 0.033
19,AACACGTC,0.0953 ± 0.04
20,ACCCCAGA,0.102 ± 0.066
21,TGTGCACA,0.0196 ± 0.045
22,CTACGACA,-0.0631 ± 0.043
23,CCATATAA,0.0911 ± 0.065
24,AAATAGGC,0.0753 ± 0.026
25,AATAAATA,0.0526 ± 0.066
26,TCGATACA,0.197 ± 0.0083

row,Sequence,PBM 8-mer E-score
1,ACAAGTCT,0.287 ± 0.028
2,ACACAAAC,0.271 ± 0.025
3,CCAATTGC,0.108 ± 0.012
4,ACGCACGT,0.277 ± 0.0066
5,TGTTAACA,0.2746 ± 0.0014
6,CTCTTCCC,-0.062 ± 0.011
7,CTATTGCC,-0.045 ± 0.019
8,ATTTGTTC,0.106 ± 0.018
9,ACGCGAAC,0.0549 ± 0.069
10,CAGTACTA,0.128 ± 0.056
11,CGCCCAAA,0.0607 ± 0.014
12,ACCTCTCT,-0.0431 ± 0.11
13,TAAGATAA,0.0454 ± 0.027
14,AAGGCCTT,0.293 ± 0.052
15,AAAATCAG,0.0292 ± 0.03
16,CCATGTAA,0.122 ± 0.09
17,AATCGCAG,0.142 ± 0.046
18,AGCGCAAT,-0.0106 ± 0.054
19,ATGGGGCA,0.11 ± 0.12
20,CCACGTTA,0.252 ± 0.044
21,ATATTAAT,0.318 ± 0.08
22,ACACTTTG,0.0709 ± 0.076
23,TCCCCCAA,-0.174 ± 0.034
24,GCCTGCAA,-0.0187 ± 0.071
25,AAAGGCCG,0.281
26,AATCTAAA,0.0534 ± 0.04

row,Sequence,PBM 8-mer E-score
1,CCGGCAGG,-0.199 ± 0.041
2,ACCCACGA,-0.0222 ± 0.03
3,CCTATATC,-0.0131 ± 0.064
4,ACACATAA,0.24 ± 0.037
5,CCGAATAA,0.0378 ± 0.031
6,ATGCGTAG,0.259 ± 0.071
7,CGGGACCG,-0.357 ± 0.032
8,AGGAATAA,0.0163 ± 0.077
9,CTGGATCA,-0.158 ± 0.033
10,GCCAATGA,0.00492 ± 0.00047
11,AACGCGTA,-0.0641 ± 0.026
12,ATATTCTA,0.244 ± 0.04
13,CGAAGAAA,0.223 ± 0.059
14,ACTATTAG,-0.00553 ± 0.16
15,ACGTGTCA,0.139 ± 0.031
16,TACATAAA,0.229 ± 0.018
17,CTCCCCAA,0.309 ± 0.0081
18,CACTAGTA,0.107 ± 0.1
19,TAACTAGA,0.216 ± 0.032
20,ACGCACGA,0.0583 ± 0.035
21,AAACAATG,0.121 ± 0.021
22,CGAACATA,0.255 ± 0.034
23,AGTAACAA,0.113 ± 0.089
24,TATATATA,0.315 ± 0.019
25,GCCGCCCA,-0.111 ± 0.053
26,GGGCGGGA,0.302 ± 0.009

row,Sequence,PBM 8-mer E-score
1,CGACTCCC,-0.0206 ± 0.024
2,ATCATGAG,0.0344 ± 0.13
3,ACCCCGCT,-0.0295 ± 0.018
4,CCTTCTCC,-0.1487 ± 0.00034
5,TAGGATAA,0.0706 ± 0.063
6,AGAACGGA,-0.258 ± 0.028
7,CATGTTTA,0.24 ± 0.056
8,ACTGAGGG,-0.0464 ± 0.034
9,ACATGTTC,0.161 ± 0.04
10,GACGCGGC,-0.08 ± 0.03
11,GTAAAACA,0.174 ± 0.056
12,CGCGTGAG,0.219 ± 0.012
13,AGCATGAT,0.131 ± 0.051
14,ATTACCCA,0.288 ± 0.037
15,TAGACCCA,0.282 ± 0.061
16,ACCACCCG,-0.146 ± 0.077
17,CAAATAAC,0.238 ± 0.041
18,CGCGTCTC,0.157 ± 0.072
19,GATTATAA,0.154 ± 0.034
20,ACAATAAC,0.0634 ± 0.07
21,ACATTCAG,0.0112 ± 0.042
22,CAAATGAG,0.0988 ± 0.053
23,ATTGTAGG,0.163 ± 0.04
24,GATGCACA,0.0774 ± 0.012
25,CGTGGGTA,0.0577 ± 0.045
26,GATAAAAA,0.17 ± 0.036

row,Sequence,PBM 8-mer E-score
1,ATCCCCCA,-0.224 ± 0.14
2,AGTAGAAC,0.0268 ± 0.014
3,AGCGCTAA,-0.0615 ± 0.022
4,TATACAAA,0.256 ± 0.065
5,CCATTGTC,-0.0232 ± 0.0014
6,CTTAAATA,0.139 ± 0.098
7,ACTATATA,0.254 ± 0.018
8,CCCCACCC,0.23 ± 0.1
9,CTACATAA,0.122 ± 0.021
10,CGCCGCCC,0.00789 ± 0.052
11,ATAATATG,0.185 ± 0.062
12,ACGATGAT,0.0729 ± 0.0089
13,AGAGGCAG,-0.125 ± 0.069
14,CACGTGCA,0.419 ± 0.027
15,ACTTTCCG,0.00749 ± 0.064
16,GTATATAA,0.125 ± 0.0038
17,AGAAGGTC,0.126 ± 0.039
18,AGCACGCA,0.00395 ± 0.075
19,AGGTGGAT,-0.1057 ± 0.00054
20,GACCCATC,-0.0849 ± 0.083
21,GCTTGTCA,-0.15 ± 0.028
